Source: PubChem BioAssay AID2108 (National Center for Advancing Translational Sciences (NCATS), 2009)
Records with an inconclusive call do not appear. The source made the active and inactive calls. Calls come from the whole dose curve; as a rule, active = well fitted curve in the direction sought with a large enough effect; inconclusive = small, poorly fitted or top-dose-only effect, or effect the other way, or another doubt; inactive = no such curve, though single readings can be large or run the other way.

Target: Alpha-galactosidase A (Homo sapiens) (UniProt P06280)
Assay: Confirmation of Inhibitors of Human alpha-Galactosidase Using Spleen Homogenate; note: 0% is about no effect
Details: alpha-galactosidase enzyme activity; series mostly up to 56.2 µM; activity change: at the top concentration
Description: NIH Chemical Genomics Center [NCGC]
NIH Molecular Libraries Probe Production Centers Network [MLPCN]
Assay Submitter (PI): Wei Zheng
Alpha-galactosidase is a homodimeric glycoprotein that hydrolyzes the terminal alpha-galactosyl moieties from glycolipids and glycoproteins. Deficiency of this enzyme results in Fabry Disease with progressive accumulation of globotriaosylceramide and other glycosphingolipids in vascular endothelial cells that causes renal failure, myocardial infarction and stroke, and premature death in patients. It has been reported that the improper folding and trafficking of alpha-galactosidase resulting from genetic mutations may account for a significant number of Fabry patients. […] We optimized this alpha-galactosidase assay in 1536-well plate format for identification of novel small molecule inhibitors or activators with structures other than the sugar analogs in order to develop new pharmacological chaperones. In particular, this assay is directed towards discovering compounds active in more natural setting, tissue homogenate, that may have been missed by screens of the purified enzyme under more stringent conditions. This assay attempted to confirm hits from the primary screening.
NCGC Assay Protocol Summary:
This is a fluorogenic enzyme assay with 4-methylumbelliferyl-alpha-D-galactopyranoside as the substrate and human spleen homogenate containing alpha-galactosidase as the enzyme preparation. Upon hydrolysis of this fluorogenic substrate, the resulting product, 4-methylumbelliferone (which excites at 365 nm and emits at 440 nm) can be detected by a fluorescence plate reader. Data were normalized to the controls for basal activity (without enzyme) and 100% activity (with enzyme). The AC50 values were determined from concentration-response data modeled with the standard Hill equation.
Assay buffer: 50 mM citric acid (titrated with potassium phosphate to pH 5.0), 0.01% Tween-20 (pH 5.0 is an optimal condition for this enzyme assay)
1536-well assay protocol for the alpha-galactosidase from human spleen homogenate:
(1) Add 2 ul/well spleen homogenate (1 ug)
(2) Add 23 nL compounds in DMSO solution. The final titration was 0.5 nM to 58 uM.
(3) Add 2 ul of substrate (1 mM final)
(4) Incubate at 37C for 40 min
(5) Add 2 ul stop solution (1M NaOH and 1M Glycine mixture, pH 10)
(6) Detect the assay plate in a ViewLux plate reader (PerkinElmer) with Ex=365 nm and Em=440nm.
Keywords: Alpha-galactosidase, Fabry Disease, pharmacological chaperone, chaperone therapy, high throughput screening, alpha- galactosidase inhibitor, MLSMR, MLSCN, NIH Roadmap, qHTS and NCGC

Alpha-galactosidase A (Homo sapiens), sequence (P06280 32-429 limits assumed): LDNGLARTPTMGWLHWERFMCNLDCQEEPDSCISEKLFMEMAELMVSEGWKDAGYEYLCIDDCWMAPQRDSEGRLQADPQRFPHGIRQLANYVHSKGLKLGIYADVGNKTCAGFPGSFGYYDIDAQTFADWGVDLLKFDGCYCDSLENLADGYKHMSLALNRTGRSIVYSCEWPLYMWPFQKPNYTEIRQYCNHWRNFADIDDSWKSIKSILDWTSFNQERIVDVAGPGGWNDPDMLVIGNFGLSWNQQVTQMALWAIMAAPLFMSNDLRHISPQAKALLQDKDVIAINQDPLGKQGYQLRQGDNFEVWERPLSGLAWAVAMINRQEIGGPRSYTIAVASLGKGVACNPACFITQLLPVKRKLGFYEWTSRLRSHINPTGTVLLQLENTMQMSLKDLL

| Structure (SMILES) | activity change | outcome |
| --- | --- | --- |
| CC(=O)[O][Hg][c]1ccccc1 | 4.67% [at 287 µM] (inactive) |  |
| OC[C@@H]1[C@@H](O)[C@H](O)[C@H]2[C@@H](O)CCN21 | -8.3% (inactive) |  |
| CCCCC/C=C\C/C=C\C/C=C\C/C=C\CCCC(=O)NCCCC(=O)O | -14.3% (inactive) |  |
| COc1ccc(Cc2nccc3cc(OC)c(OC)cc23)cc1OC | -3.36% (inactive) |  |
| CC(C)(C)c1cc(C=C(C#N)C#N)cc(C(C)(C)C)c1O | -10.5% (inactive) |  |
| C/C(O)=C(/C#N)C(=O)Nc1cc(Br)ccc1Br | -8.06% (inactive) |  |
| O[C@H]1[C@H](O)[C@@H](O)CN2CC[C@H](O)[C@H]12 |  | inactive |
| Cc1cc(C(=O)CS(=O)(=O)c2ccc(F)cc2)cc(C)c1OC(=O)N(C)C | 2.73% [at 23.6 µM] (inactive) |  |
| O=C(O)c1ccccc1-c1c2cc(Br)c(=O)cc-2oc2[c]([Hg])c(O)c(Br)cc12 | -13.4% [at 287 µM] (inactive) |  |
| Cc1cc(/C=C2/C(=O)NC(=O)N(Cc3ccco3)C2=O)c(C)n1-c1ccc(C(=O)O)cc1 | 1.17% (inactive) |  |
| Cc1cc(/C=C2\C(=O)NC(=O)N(c3ccc(F)cc3)C2=O)c(C)n1-c1ccc(C(=O)O)cc1 | 0.884% (inactive) |  |
| CC(=O)Nc1ccc(OC(=O)c2ccccc2N)cc1 | 6.81% [at 23.6 µM] (inactive) |  |
| Cc1[nH]c2ccccc2c1C1=CCNCC1 | 0.948% (inactive) |  |
| Cc1ccc2c(CN3CC=C(c4ccccc4)CC3)cc(=O)oc2c1C | 0.701% (inactive) |  |
| O=c1[nH]c(CN2CC=C(c3ccccc3)CC2)nc2scc(-c3cccs3)c12 | -0.863% (inactive) |  |
| C/C=C(/C)C(=O)O[C@H]1C(C)=C2C([C@@H]1OC(=O)CCCCCCC)[C@@](C)(OC(C)=O)C[C@@H](OC(=O)CCC)[C@@]1(O)[C@H]2OC(=O)[C@@]1(C)O (stereo partly drawn) | -13.8% (inactive) |  |
| CCOc1ccc2cc(C#N)c(=O)oc2c1 | 1.36% (inactive) |  |
| O[C@@H]1[C@H](O)[C@H]2[C@@H](O)CCN2C[C@@H]1O | -6.64% [at 287 µM] (inactive) |  |
